Data on 40 compounds can be found in PubChem BioAssay (EPA / NIEHS).

Activity calls are given as the source filed them. Rule for the calls: active = hit-call score of the fitted dose curve at least 0.9, where 1 is the maximum; inactive = score below 0.9.

Chain of Hypoxia-inducible factor 1-alpha (Homo sapiens) (Q16665 whole entry, looked up): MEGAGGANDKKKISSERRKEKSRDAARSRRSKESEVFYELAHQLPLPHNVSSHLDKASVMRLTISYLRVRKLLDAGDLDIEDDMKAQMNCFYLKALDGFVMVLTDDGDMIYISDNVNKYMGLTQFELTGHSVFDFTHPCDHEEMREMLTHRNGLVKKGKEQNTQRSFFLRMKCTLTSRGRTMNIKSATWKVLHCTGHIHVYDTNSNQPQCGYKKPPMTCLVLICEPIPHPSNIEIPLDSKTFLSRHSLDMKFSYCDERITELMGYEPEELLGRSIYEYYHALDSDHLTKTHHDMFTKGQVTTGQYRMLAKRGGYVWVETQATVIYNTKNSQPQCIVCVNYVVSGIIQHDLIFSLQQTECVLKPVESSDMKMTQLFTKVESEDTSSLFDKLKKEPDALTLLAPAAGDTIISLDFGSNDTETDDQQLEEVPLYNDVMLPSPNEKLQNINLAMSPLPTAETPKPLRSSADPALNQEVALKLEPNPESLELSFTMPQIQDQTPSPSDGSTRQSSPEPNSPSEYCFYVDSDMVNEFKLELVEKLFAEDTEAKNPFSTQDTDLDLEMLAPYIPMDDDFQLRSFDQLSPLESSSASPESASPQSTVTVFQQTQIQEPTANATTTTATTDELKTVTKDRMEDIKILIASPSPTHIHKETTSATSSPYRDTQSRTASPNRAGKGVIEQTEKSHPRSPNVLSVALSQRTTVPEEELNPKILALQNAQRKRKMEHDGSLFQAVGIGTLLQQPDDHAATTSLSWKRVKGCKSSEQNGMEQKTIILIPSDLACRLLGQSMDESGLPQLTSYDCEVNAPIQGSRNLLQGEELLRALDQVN

The assay deals with Hypoxia-inducible factor 1-alpha (Homo sapiens) (UniProt Q16665). Nature of the assay: ATG_HIF1a_CIS: Attagene CIS-FACTORIAL HepG2 Assay for human Hypoxia Inducible Factor 1 (HIF1A) (AID 2282951). The settings on record: HepG2 Attagene cis-factorial HIF1a reporter transcription; actives raise or lower the signal. How it is done:
ATG_CIS is a cell-based, multiplexed-readout assay that uses HepG2, a human liver cell line, with measurements taken at 24 hours after chemical dosing in a 24-well plate.ATG_HIF1a_CIS is one of 52 assay component(s) measured or calculated from the ATG_CIS assay. It is designed to make measurements of mRNA induction, a form of inducible reporter, as detected with fluorescence intensity signals by Reverse transcription polymerase chain reaction (RT-PCR) and Capillary electrophoresis technology.Data from the assay component ATG_HIF1a_CIS was analyzed into 1 assay endpoint. This assay endpoint, ATG_HIF1a_CIS, was analyzed with bidirectional fitting relative to DMSO as the negative control and baseline of activity. Using a type of inducible reporter, measures of mRNA for gain or loss-of-signal activity can be used to understand the reporter gene at the transcription factor-level as they relate to the gene HIF1A. Furthermore, this assay endpoint can be referred to as a primary readout, because this assay has produced multiple assay endpoints where this one serves a reporter gene function. To generalize the intended target to other relatable targets, this assay endpoint is annotated to the dna binding intended target family, where the subfamily is basic helix-loop-helix protein.
Human liver HepG2 cells are transiently transfected with multiple reporter transcription units (MRTUs) in 6-well plates using FuGene 6 reagent (Roche; 3 ml FuGene/1 mg DNA). The MRTU constructs are regulated by a cis-regulating element (promoter). […] A major difference between the CIS and TRANS system is that in CIS activities of endogenous TFs are measured, whereas the TRANS assay evaluates changes in activities of exogenous, chimeric NR-Gal4 proteins. […] At the end of 24 hour incubation, total RNA was isolated using TriZol reagent (Invitrogen). The isolated RNA is then reverse-transcribed using oligo(dT) primer and Mo-MLV reverse transcriptase (Invitrogen) with DNAse I (Ambion) treatment for 30 min. The one-tenth of the produced cDNA was amplified by PCR using Taq DNA polymerase (Invitrogen) and two reporter sequence-specific primers. The PCR products were fluorescently labeled by primer extension with 6-arboxyfluorescein (6-FAM) 5'-labeled reporter sequence-specific primer (2 min at 95 C, 20 s at 68 C and 10 min at 72 C) and these products were digested with 5U of HpaI (New England Biolabs) for 2h at 37 C. The fragments were purified using Qiaquick PCR columns (Qiagen), analyzed on an ABI 3130xL genetic analyzer (Applied Biosystems) with peak positions identified by using a set of X-rhodamine (ROX)-labeled MapMarker1000 molecular weight standards (BioVentures). The raw capillary electrophoresis data was processed using Attagraph software (Attagene).
In the case of `COC(=O)C=Cc1ccccc1`, the compound was called inactive.

Take `CC(C)c1cccc(C(C)C)c1N`: the result was inactive.

`C[Si](C)(C)N[Si](C)(C)C`: the compound was called inactive.

Consider `Cc1ccc2c(c1)CCCN2`, for which the outcome was inactive.

As to `CC(C)CC(=O)OCc1ccccc1`, the compound was classed as inactive.

As for `C=C(C)[C@@H]1CC=C(C)CC1`, the compound was classed as inactive.

For `Cc1ccc(S(=O)(=O)N=C=O)cc1`, the result was inactive.

Consider `Cc1cc(=O)[nH]c(=O)[nH]1`, for which the compound was called inactive.

As for `Nc1ccc(C(=O)OCCCOC(=O)c2ccc(N)cc2)cc1`, the result was inactive.

For the compound `O=C(Cl)c1ccc(C(=O)Cl)cc1`, the outcome was inactive.

Take `COC(OC)(C(=O)c1ccccc1)c1ccccc1`: the compound was called inactive.

In the case of `C=C(C)OC(C)=O`, the compound was classed as inactive.

As to `O=C1CCCCCCCCCCC1`, the compound was called inactive.

Consider `CC(C)CCOCc1ccccc1`, for which the call was inactive.

`CC1CC(=O)CC(C)(C)C1` (stereo not given): the call was inactive.

In the case of `CC1CCC(=O)C1=O` (stereo not given), the compound was called inactive.

On to `CCc1cccc(C)c1N`, for which the outcome was inactive.

As to `CCCCCCCC(=O)OCC(COC(=O)CCCCCCC)OC(=O)CCCCCCC`, the compound was classed as inactive.

As for `CC(C)COC(=O)CC(C(=O)OCC(C)C)S(=O)(=O)O` (stereo not given), the call was inactive.

With `CCOC(=O)CC(=O)c1ccccc1`, the compound was called inactive.

For `C=C(C)C(=O)OCCOC(=O)C(=C)C`, the outcome was inactive.

On to `CC(=O)CCC1=C(C)CCCC1(C)C`, for which the compound was called inactive.

In the case of `CO[Si](CCCS)(OC)OC`, the result was inactive.

As to `CCCCCCOC(=O)CCCCC(=O)OCCCCCC`, the call was inactive.

As for `O=C(Oc1ccccc1)c1ccccc1C(=O)Oc1ccccc1`, the result was inactive.

Regarding `COc1ccc(C(=O)/C(Br)=C\C(=O)O)cc1`, the AC50 was 56.1 µM (active).

Turning to `CCOB(OCC)OCC`, the compound was classed as inactive.

`CCCC(C)C(=O)OCC` (stereo not given): the result was inactive.

As for `CC1CCC(C(C)(C)S)C(=O)C1` (stereo not given), the call was inactive.

As for `COc1ccc(C(=O)c2ccccc2)c(O)c1`, the outcome was inactive.

Take `COC(=O)c1ccccc1C`: the result was inactive.

On to `CCCC1CCCC(=O)O1` (stereo not given), for which the outcome was inactive.

For `CCCCCCCO`, the result was inactive.

Take `CC=C(C)C=CC=C(C)C`: the call was inactive.

Take `Oc1ccc(-c2ccccc2)c(Cl)c1`: the concentration at half-maximal activity (AC50) was 8.12 µM (active).

`CC(C)(C)N`: the compound was called inactive.

Turning to `CCN1CN(CC)CN(CC)C1`, the outcome was inactive.

With `CCOC(=O)/C=C\C(=O)OCC`, the compound was classed as inactive.

With `C=CCCCCCCCCOC(C)=O`, the compound was called inactive.

As for `Cc1noc(NS(=O)(=O)c2ccc(N)cc2)c1C`, the compound was classed as inactive.

What is called AC50 is the concentration at which the activity in the assay is half-maximal.
